We go through nine molecules from PubChem BioAssay (NCI).

Among the test systems are SR leukemia; RPMI-8226 leukemia; OVCAR-8 ovarian; OVCAR-5 ovarian; OVCAR-4 ovarian; SK-OV-3 ovarian; IGROV1 ovarian; OVCAR-3 ovarian; HS 578T breast; NCI/ADR-RES ovarian; T-47D breast; BT-549 breast; MDA-MB-435 melanoma; SW-620 colon; MCF7 breast; HCT-116 colon; HCC-2998 colon; KM12 colon.
Holding throughout (assay): NCI-60 one-dose screen, 48 h (100 = growth as untreated, 0 = no growth, -100 = all killed)
Holding throughout (settings): 10 µM

The panel holds about 83,000 compounds, 20% with a hit somewhere; the sample as a whole holds those more often.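 Step 1: grow cells in 96-well plates. Step 2: add test compound at a single concentration. Step 3: incubate 48 h. Step 4: record percent growth.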 A number with no mark means an inactive call. Calls of active or inactive are those of the source. The calls were made as follows: active = growth percent below 10; inactive = the rest.

As to `COc1cc(-c2c(C#N)c(N)n3c(nc4ccccc43)c2C#N)cc(Br)c1OC`, the growth in the experiment with SR leukemia is -1.43% (active); in the experiment on RPMI-8226 leukemia it was 35.8%; in the experiment with OVCAR-8 ovarian it was 36.4%; in the experiment with OVCAR-5 ovarian it was 68.9%; in the experiment on OVCAR-4 ovarian, -2.8% (active); in the experiment on SK-OV-3 ovarian, 49.3%. Besides, the growth in the experiment on IGROV1 ovarian is 83.5%; in the experiment on OVCAR-3 ovarian, -36.6% (active); in the experiment with HS 578T breast, 19.7%; with NCI/ADR-RES ovarian, 78.1%; in the experiment on T-47D breast it was 65.8%; in the experiment on BT-549 breast it was 65.1%. Besides, the growth is 62.8% with MDA-MB-435 melanoma; 41.4% in the experiment with SW-620 colon; 24.6% in the experiment with MCF7 breast; 18.8% with HCT-116 colon; 89.5% in the experiment with HCC-2998 colon; 21.1% in the experiment on KM12 colon.
Take `C=CCNCCCN1C(=O)c2ccc3c4c(ccc(c24)C1=O)C(=O)N(CCCNCC=C)C3=O`: the growth was -12.8% (active) in the experiment with SR leukemia; 11.3% in the experiment with RPMI-8226 leukemia; -14.5% (active) with OVCAR-8 ovarian; -44.6% (active) in the experiment with OVCAR-5 ovarian; -98.5% (active) with OVCAR-4 ovarian; -36.9% (active) in the experiment with SK-OV-3 ovarian. Also, the growth in the experiment with IGROV1 ovarian is -70.3% (active); with OVCAR-3 ovarian it was -18.1% (active); with HS 578T breast, -41.3% (active); with NCI/ADR-RES ovarian it was -7.11% (active); with T-47D breast, -48.6% (active); in the experiment on BT-549 breast, -82% (active). Also, the growth was -79% (active) with MDA-MB-435 melanoma; -54.1% (active) in the experiment with SW-620 colon; -64.8% (active) with MCF7 breast; -16% (active) in the experiment on HCT-116 colon; -85.9% (active) in the experiment on HCC-2998 colon; -69.3% (active) in the experiment with KM12 colon.
Regarding `c1ccc(COCC[P+](c2ccccc2)(c2ccccc2)c2ccccc2)cc1`, the growth is -15.6% (active) in the experiment with SR leukemia; -30.3% (active) in the experiment on RPMI-8226 leukemia; 3.8% (active) in the experiment with OVCAR-8 ovarian; 24.2% in the experiment with OVCAR-5 ovarian; 6.56% (active) in the experiment on OVCAR-4 ovarian; -0.443% (active) in the experiment on SK-OV-3 ovarian. Moreover, the growth is -8.1% (active) in the experiment on IGROV1 ovarian; 3.01% (active) with OVCAR-3 ovarian; 32.9% in the experiment on HS 578T breast; 81.8% in the experiment with NCI/ADR-RES ovarian; 12% in the experiment on T-47D breast; 5.25% (active) in the experiment with BT-549 breast. Further, the growth in the experiment with MDA-MB-435 melanoma was -0.102% (active); in the experiment on SW-620 colon it was 14%; in the experiment with MCF7 breast, 4.89% (active); in the experiment on HCT-116 colon it was 5.42% (active); with HCC-2998 colon, 6.68% (active); in the experiment with KM12 colon, 6.34% (active).
Consider `CCNC1(NC#N)CCCCC1`, for which the growth with SR leukemia is 103%; in the experiment with RPMI-8226 leukemia it was 101%; in the experiment with OVCAR-8 ovarian, 84.4%; in the experiment on OVCAR-5 ovarian, 116%; in the experiment with OVCAR-4 ovarian it was 113%; with SK-OV-3 ovarian it was 104%. Also, the growth in the experiment with IGROV1 ovarian was 115%; in the experiment with OVCAR-3 ovarian, 109%; in the experiment with HS 578T breast it was 103%; with NCI/ADR-RES ovarian it was 101%; in the experiment with T-47D breast, 104%; in the experiment with BT-549 breast, 110%. Further, the growth is 97.7% with MDA-MB-435 melanoma; 104% in the experiment on SW-620 colon; 104% in the experiment with MCF7 breast; 103% in the experiment with HCT-116 colon; 96.2% in the experiment with HCC-2998 colon; 105% with KM12 colon.
Turning to `COc1ccc(-c2cc(/C=C3\C(=O)Nc4cc(Cl)ccc43)[nH]n2)cc1`, the growth in the experiment on SR leukemia is 19.3%; in the experiment with RPMI-8226 leukemia, 19.7%; in the experiment with OVCAR-8 ovarian, 48.1%; in the experiment on OVCAR-5 ovarian, 69.4%; with OVCAR-4 ovarian, 64.1%; in the experiment with SK-OV-3 ovarian, 28.8%. In addition, the growth was 42.6% with IGROV1 ovarian; -3% (active) with OVCAR-3 ovarian; -4.18% (active) in the experiment with HS 578T breast; 9.42% (active) in the experiment on NCI/ADR-RES ovarian; 47.8% with T-47D breast; 63.5% in the experiment on BT-549 breast. Besides, the growth in the experiment with MDA-MB-435 melanoma is -36.7% (active); in the experiment on SW-620 colon, 19.9%; with MCF7 breast it was 11.7%; with HCT-116 colon it was 26.2%; with HCC-2998 colon, 56.7%; in the experiment with KM12 colon, 19.2%.
Take `COc1ccc2nc(C)cc(Nc3ccc(Cl)cc3)c2c1`: the growth with SR leukemia was 113%; in the experiment with RPMI-8226 leukemia it was 102%; in the experiment with OVCAR-8 ovarian it was 101%; with OVCAR-5 ovarian, 101%; in the experiment with OVCAR-4 ovarian, 90.5%; in the experiment with SK-OV-3 ovarian it was 105%. Also, the growth with IGROV1 ovarian was 98.2%; with OVCAR-3 ovarian, 105%; in the experiment on HS 578T breast it was 112%; with NCI/ADR-RES ovarian, 102%; with T-47D breast, 102%; with BT-549 breast, 103%. Also, the growth in the experiment on MDA-MB-435 melanoma is 108%; in the experiment on SW-620 colon, 106%; in the experiment with MCF7 breast, 89%; in the experiment with HCT-116 colon it was 101%; with HCC-2998 colon, 107%; with KM12 colon, 107%.
Take `CCOC(=O)c1cc2c(n1Cc1ccccc1)-c1oncc1CC2`: the growth was 13.1% in the experiment on SR leukemia; 67.1% in the experiment with RPMI-8226 leukemia; 97% in the experiment with OVCAR-8 ovarian; 97.4% in the experiment on OVCAR-5 ovarian; 105% with OVCAR-4 ovarian; 92% in the experiment with SK-OV-3 ovarian. Further, the growth in the experiment with IGROV1 ovarian is 42.4%; in the experiment with OVCAR-3 ovarian, -0.497% (active); in the experiment with HS 578T breast, 76.8%; in the experiment with NCI/ADR-RES ovarian, 45.3%; in the experiment with T-47D breast, 93.8%; in the experiment with BT-549 breast, 92.7%. Further, the growth in the experiment on MDA-MB-435 melanoma is -27.4% (active); in the experiment on SW-620 colon, 32.9%; with MCF7 breast, 80.3%; with HCT-116 colon, 89%; in the experiment with HCC-2998 colon, 83.6%; in the experiment with KM12 colon, 31.4%.
In the case of `O=C(O)c1ccccc1C(=O)c1cccc2c(F)cccc12`, the growth in the experiment with SR leukemia was 115%; with RPMI-8226 leukemia, 104%; with OVCAR-8 ovarian it was 99%; in the experiment on OVCAR-5 ovarian, 110%; in the experiment with OVCAR-4 ovarian, 98.4%; in the experiment on SK-OV-3 ovarian, 109%. The growth was 113% with IGROV1 ovarian; 117% in the experiment on OVCAR-3 ovarian; 126% with HS 578T breast; 104% in the experiment with NCI/ADR-RES ovarian; 94.5% in the experiment with T-47D breast; 103% with BT-549 breast. The growth in the experiment on MDA-MB-435 melanoma was 112%; in the experiment on SW-620 colon, 106%; in the experiment with MCF7 breast, 93.5%; with HCT-116 colon it was 103%; with HCC-2998 colon, 105%; in the experiment on KM12 colon, 111%.
Regarding `COc1ccc2nc(-c3ccccc3)cc(C(C)=O)c2c1`, the growth in the experiment with SR leukemia was 81.6%; in the experiment on RPMI-8226 leukemia, 94.5%; in the experiment on OVCAR-8 ovarian, 97.3%; in the experiment on OVCAR-5 ovarian it was 92.4%; in the experiment on OVCAR-4 ovarian, 103%; in the experiment with SK-OV-3 ovarian, 107%. For the same molecule, the growth is 86.2% with IGROV1 ovarian; 115% in the experiment with OVCAR-3 ovarian; 94.3% with HS 578T breast; 90.1% with NCI/ADR-RES ovarian; 69.5% with T-47D breast; 93.6% in the experiment on BT-549 breast. Besides, the growth with MDA-MB-435 melanoma was 98%; with SW-620 colon it was 99.9%; in the experiment on MCF7 breast it was 72.6%; in the experiment with HCT-116 colon it was 91.2%; in the experiment with HCC-2998 colon, 107%; in the experiment on KM12 colon, 103%.
